# Source: PubChem BioAssay
# HTR2A ag – mouse Htr2a agonists via beta-arrestin recruitment, primary screen, cell-based, luminescence; actives 0.66% (n = 360,000); CHO-K1 mHTR2A beta-arrestin complementation; percent of 30 µM serotonin response; activation, % at 7.6 µM;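 active means activation above a run cutoff, the mean activation of all tested compounds plus 3 SD, cut at about 14% in these data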;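 further: 0% = plate median of compound wells and 100% = 30 µM serotonin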
# HTR5A ag ctr – HTR5A agonists in luminescence cell assay, primary screen, counter-screen for OPRM1-OPRD1 heterodimer agonist project, full-deck HTS. actives 0.61% (n = 340,000). cell-based. 5-hydroxytryptamine receptor 5A (Homo sapiens), P47898. AID 504692, 2011. activation, % at 9.3 µM; in the data active means activation mostly above about 9.5%, no sharp cut-off; inactive means mostly below about 7.6%;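 further: 0% = cells with vehicle only and 100% = reference agonist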
# HTR5A inv ctr – HTR5A inverse agonists in luminescence cell assay, primary screen, counter-screen for OPRM1-OPRD1 heterodimer inverse agonist project, full-deck HTS; 5-hydroxytryptamine receptor 5A (Homo sapiens), P47898; HTR5A cell line, inverse agonism; inhibition, % at 9.3 µM; actives 0.083% (n = 340,000); in the data active means inhibition mostly above about 23%, no sharp cut-off; inactive means mostly below about 18%;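 further: 0% = cells with DMSO and 100% = no-cell wells with DMSO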
# MOR-DOR inv ag – inverse agonists of MOR-DOR heterodimerization, primary screen, cell-based, luminescence. inhibition, % at 9.3 µM. cell-based MOR-DOR heterodimer luminescence, inverse agonism. Mu-type opioid receptor (Homo sapiens) + Delta-type opioid receptor (Homo sapiens), …. AID 504357, 2011. actives 0.21% (n = 340,000); in the data active means inhibition above about 22%, passing the limit was not always enough;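 further: 0% = cells with DMSO and 100% = wells without cells with DMSO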
# Target sequence (P35372 whole entry, looked up): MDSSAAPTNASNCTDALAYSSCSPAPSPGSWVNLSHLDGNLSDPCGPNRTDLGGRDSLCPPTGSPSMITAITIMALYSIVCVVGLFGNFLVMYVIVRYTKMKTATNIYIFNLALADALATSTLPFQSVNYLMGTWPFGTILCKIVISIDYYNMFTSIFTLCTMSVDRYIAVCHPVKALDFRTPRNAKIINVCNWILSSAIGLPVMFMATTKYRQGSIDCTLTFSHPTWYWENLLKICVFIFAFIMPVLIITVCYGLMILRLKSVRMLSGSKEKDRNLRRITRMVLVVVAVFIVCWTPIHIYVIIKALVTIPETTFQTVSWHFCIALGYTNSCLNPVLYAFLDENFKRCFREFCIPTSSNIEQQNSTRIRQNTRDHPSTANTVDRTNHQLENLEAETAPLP
# Target sequence (P41143 whole entry, looked up): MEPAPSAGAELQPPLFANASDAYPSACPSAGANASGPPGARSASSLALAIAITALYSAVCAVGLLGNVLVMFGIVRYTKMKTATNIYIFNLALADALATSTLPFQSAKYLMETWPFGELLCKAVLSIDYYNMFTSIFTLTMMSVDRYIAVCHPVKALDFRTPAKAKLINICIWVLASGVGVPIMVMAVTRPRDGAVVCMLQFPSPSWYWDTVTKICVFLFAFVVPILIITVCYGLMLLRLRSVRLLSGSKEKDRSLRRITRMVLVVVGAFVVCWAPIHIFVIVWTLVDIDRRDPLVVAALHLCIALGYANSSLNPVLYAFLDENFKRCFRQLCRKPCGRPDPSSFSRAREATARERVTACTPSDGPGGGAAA
# sPLA2-III inh – human group III sPLA2 inhibitors, primary screen, biochemical, QFRET, BODIPY PC-A2 liposome substrate; actives 0.56% (n = 370,000); QFRET BODIPY PC-A2 liposome hydrolysis, fluorescence; inhibition, % at 12.2 µM; Group 3 secretory phospholipase A2 (Homo sapiens), Q9NZ20;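 active means inhibition above mean plus 3 SD of compounds lying within the high and low control bounds, cut at about 19% in these data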;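 further: 0% = median of test compound wells and 100% = no enzyme DMSO wells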
# MOR-DOR ag-1 – agonists of OPRM1-OPRD1 heterodimerization, primary screen, cell-based, luminescence. actives 0.3% (n = 340,000). AID 504326, 2011. activation, % at 9.3 µM. cells. Mu-type opioid receptor (Homo sapiens) + Delta-type opioid receptor (Homo sapiens), …;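 further: 0% = vehicle-treated cells and 100% = reference agonist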
# MOR-DOR ag-2 – OPRM1-OPRD1 heterodimerization promoters, counter-screen for HTR5A agonist project, cell-based, luminescence. shares compounds with HTR5A ag ctr. U2OS counter-screen cells, complementation luminescence, 3 h. activation, % at 9.3 µM. actives 13% (n = 800). AID 504913, 2011
# HTR5A ag confirm – HTR5A agonists, retest of hits, confirmation, cell-based, luminescence | actives 17% (n = 800) | HTR5A agonist cell assay | shares compounds with HTR5A ag ctr | activation, % at 9.3 µM | AID 504915, 2011; in the data active means activation above about 17%;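 further: 0% = cells with vehicle only and 100% = full reference agonist response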
# * = called active by the depositor; · = no result given. An excerpt weighted towards active compounds, which were near 2.2% of everything screened. Unless noted, no stated cut-off is given here; in the data, active means activation above about 18%; inactive means the rest.
SMILES,HTR2A ag,HTR5A ag ctr,HTR5A inv ctr,MOR-DOR inv ag,sPLA2-III inh,MOR-DOR ag-1,MOR-DOR ag-2,HTR5A ag confirm
NC(=O)c1ccc(SCC(=O)NC2CCCCC2)c([N+](=O)[O-])c1,3,14*,8,-14,5,3,2,1
COC(=O)[C@]12C[C@H](CC(=O)N3CCCC3)C(=O)N(Cc3ccc(Cl)cc3Cl)C1=C[C@H](COCc1ccccc1)O[C@@H]2C,·,·,·,·,-9,·,·,·
CC(C)(C)NC(=O)COc1ccc(CNCCc2ccccc2)cc1,-26,-5,11,-13,-5,3,·,·
COc1cccc(CNC(=O)C[C@H]2CC[C@H]3[C@@H](COc4ccc(NC(=O)c5cccs5)cc4C(=O)N3C)O2)c1,·,·,·,·,-28,·,·,·
COC(=O)c1sc2nc3c(cc2c1N)COC(C)(C)C3,0,2,-5,8,-1,-1,·,·
CC(C)(C)OC(=O)NCc1cc2c(cc1/C=C/S(=O)(=O)NC1CCCC1)OCO2,·,·,·,·,0,·,·,·
CCCCCCOc1ccc(NC(=O)CC2C(=O)N(CC)C(=S)N2Cc2ccco2)cc1 (stereo unspecified),-1,15*,-34,-16,-39,3,-1,-9
Cc1cc(C)c(S(=O)(=O)N2CCN(C(=O)CCn3nc(C)c(C)c3C)CC2)c(C)c1,2,16*,-47,0,9,0,1,1
Cc1ccc2ccccc2c1CSc1nc(N)nc2c1ncn2CC(C)C,7,15*,-58,17,-10,-4,4,2
C/C(=N\NC(=O)CNc1cccc(C)c1)c1ccc(Br)s1,-3,25*,-131,2,13,0,3,34*
COc1ccc(/C=N/NC(=O)CNS(=O)(=O)c2ccccc2)cc1,-9,21*,-52,14,-5,-4,-1,-2
CCCCCc1ccc(S(=O)(=O)Nc2cc(C)ccn2)cc1,0,17*,-23,4,10,-1,-1,2
CN1CCc2c(sc(/N=C/c3c[nH]c4ccccc34)c2C#N)C1,0,·,·,·,-12,·,·,·
Cc1nc(NC2CCCC2)c2nnn(Cc3ccccc3)c2n1,·,·,·,·,4,·,·,·
Cc1noc(C)c1C(=O)OCC(=O)Nc1ccccc1C(=O)NC(C)c1ccccc1 (stereo unspecified),-4,17*,-6,-7,-10,1,1,0
O=C(OCC#CCSc1nnc(-c2cccc(F)c2)o1)c1ccc(F)cc1,·,·,·,·,-13,·,·,·
CCS(=O)(=O)N1Cc2ccccc2CC1C(=O)Nc1ccc(OC)c(OC)c1 (stereo unspecified),5,15*,1,6,-3,-1,1,5
COc1ccc(C)cc1-n1c(SCC(=O)NCC2CCCO2)nc2c([nH]c3ccccc32)c1=O (stereo unspecified),2,2,-15,-3,-8,1,·,·
Cc1nc2ccc(NC(=O)c3cccs3)cc2c(=O)n1Cc1ccc(Cl)cc1,-2,15*,-39,-9,-17,2,-2,-3
COc1cccc(NC(=O)COc2ccc(S(=O)(=O)NC(C)C)cc2)c1,2,15*,-37,2,-5,-1,2,2
Cc1ccc(N2CC(C(=O)N3CCc4ccccc43)CC2=O)cc1 (stereo unspecified),-3,3,-7,13,-3,-2,·,·
CC(C)(C)OC(=O)N1CCC2CCN(S(C)(=O)=O)CC21 (stereo unspecified),·,·,·,·,7,·,·,·
O=C(N/N=C/c1ccc(O)cc1)c1ccc(COc2cc(Cl)ccc2Cl)o1,3,14*,-42,-40,-20,7,41*,2
COC(=O)[C@]12C[C@H](CC(=O)N3CCCCC3)C(=O)N(CCC3=CCCCC3)C1=C[C@H](C1CCCC1)O[C@@H]2C,·,·,·,·,7,·,·,·
O=C(NC1CCCCN(Cc2ccc(Cl)cc2)C1=O)C1C2CC3CC(C2)CC1C3 (stereo unspecified),·,·,·,·,4,·,·,·
SMILES,HTR2A ag,HTR5A ag ctr,HTR5A inv ctr,MOR-DOR inv ag,sPLA2-III inh,MOR-DOR ag-1,MOR-DOR ag-2,HTR5A ag confirm
CC(C)(C)c1ccc(S(=O)(=O)CCc2ccccn2)cc1,-1,24*,-67,12,-1,-2,1,4
COc1ccc(C2C(C(=O)Nc3cc(Cl)ccc3F)CCC(=O)N2c2ccc(OC)cc2)cc1 (stereo unspecified),·,·,·,·,-25,·,·,·
Cc1ccc(C(=O)CSc2nc3cccnc3n2C)cc1,-2,4,-10,8,-24,-1,·,·
CCS(=O)(=O)N1Cc2ccccc2CC1C(=O)Nc1cccc(OC)c1 (stereo unspecified),-4,0,0,13,-6,-3,·,·
CCCCc1c(-c2ccccc2OC)ncn1Cc1ccccc1C,·,·,·,·,-12,·,·,·
C[C@H]1[C@H](NC(=O)c2ccc(Cl)cc2)CC[C@@]23CCCN2C(=O)CCC[C@@H]13,·,·,·,·,0,·,·,·
COc1ccc(C(CNC(=O)c2cccc(S(=O)(=O)Nc3ccc(F)cc3)c2)N(C)C)cc1 (stereo unspecified),-4,-4,10,-20,-3,4,·,·
CC1(C)CC(=O)C(N=Nc2cccc([N+](=O)[O-])c2)=C(O)C1,-1,6,-6,7,4,-1,·,·
O=C(CSc1n[nH]c(=O)n1C1CC1)Nc1ccc(F)c([N+](=O)[O-])c1,7,14*,-39,8,-3,-2,51*,6
COc1ccc(N(CC(=O)NCCSc2ccccn2)S(=O)(=O)c2ccccc2)c(OC)c1,-14,19*,-58,-31,-4,4,0,21*
C[C@@H](NC(=O)c1nc[nH]c1C(=O)NCC(=O)OCc1ccccc1)c1ccccc1,9,24*,-64,-4,-15,1,3,2
O=C(c1ccc(Cn2c(=O)[nH]c3ccccc3c2=O)cc1)N1CCN(c2ccccc2)CC1,-7,15*,-4,-32,-12,6,1,8
